Test results as given in the supplement of paper PMC12669032.

Columns and labels:
Assay in all cases: growth AUC relative to DMSO control (median of replicates) (fraction); higher = more growth (less inhibition), active = hit call of the paper
Conditions in all cases: 20 µM; 24 h;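 active = AUC reduced over 20% with Padj below 0.05 in at least 2 of 3 replicates; inactive = otherwise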
Akkermansia muciniphila = tested on: Akkermansia muciniphila
How it was run: (§1)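 Area under the growth curve was normalised to the plate median of solvent-only wells, or to row and column medians on the industrial chemical plate. Growth curves came from anaerobic gut bacterial monocultures in mGAM at 37 °C, seeded at OD600 0.05 with 20 µM compound (1% DMSO), and read at OD600 hourly for 24 h with the minimum OD set to 0. The value is the median of three biological replicates grown on separate days.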

Bacteroides caccae = tested on: Bacteroides caccae
How it was run: as §1

Bacteroides clarus = tested on: Bacteroides clarus
How it was run: as §1

Bacteroides dorei = tested on: Bacteroides dorei
How it was run: as §1

Bacteroides stercoris = tested on: Bacteroides stercoris
How it was run: as §1

[1] = tested on: Bacteroides thetaiotaomicron
How it was run: as §1

Bacteroides uniformis = tested on: Bacteroides uniformis
How it was run: as §1

[2] = tested on: Bifidobacterium longum subsp. longum
How it was run: as §1

Clostridium difficile = tested on: Clostridium difficile
How it was run: as §1

Collinsella aerofaciens = tested on: Collinsella aerofaciens
How it was run: as §1

Coprococcus comes = tested on: Coprococcus comes
How it was run: as §1

Escherichia coli ED1a = tested on: Escherichia coli ED1a
How it was run: as §1

Escherichia coli IAI1 = tested on: Escherichia coli IAI1
How it was run: as §1

Eubacterium rectale = tested on: Eubacterium rectale
How it was run: as §1

[3] = tested on: Fusobacterium nucleatum subsp. animalis
How it was run: as §1

Lactobacillus gasseri = tested on: Lactobacillus gasseri
How it was run: as §1

Lactobacillus paracasei = tested on: Lactobacillus paracasei
How it was run: as §1

Odoribacter splanchnicus = tested on: Odoribacter splanchnicus
How it was run: as §1

[4] = tested on: Parabacteroides distasonis
How it was run: as §1

Parabacteroides merdae = tested on: Parabacteroides merdae
How it was run: as §1

SMILES | growth AUC (Akkermansia muciniphila) | growth AUC (Bacteroides caccae) | growth AUC (Bacteroides clarus) | growth AUC (Bacteroides dorei) | growth AUC (Bacteroides stercoris) | growth AUC [1] | growth AUC (Bacteroides uniformis) | growth AUC [2] | growth AUC (Clostridium difficile) | growth AUC (Collinsella aerofaciens) | growth AUC (Coprococcus comes) | growth AUC (Escherichia coli ED1a) | growth AUC (Escherichia coli IAI1) | growth AUC (Eubacterium rectale) | growth AUC [3] | growth AUC (Lactobacillus gasseri) | growth AUC (Lactobacillus paracasei) | growth AUC (Odoribacter splanchnicus) | growth AUC [4] | growth AUC (Parabacteroides merdae)
CCOP(=S)(OCC)SCS(=O)(=O)C(C)(C)C | 0.89 (inactive) | 1.02 (inactive) | 0.944 (inactive) | 0.994 (inactive) | 0.976 (inactive) | 1.01 (inactive) | 1.01 (inactive) | 0.966 (inactive) | 0.98 (inactive) | 1.02 (inactive) | 0.991 (inactive) | 1.01 (inactive) | 0.966 (inactive) | 1.08 (inactive) | 0.964 (inactive) | 1.02 (inactive) | 1.03 (inactive) | 0.979 (inactive) | 1.02 (inactive) | 0.986 (inactive)
CCCOC(=O)c1ccccc1C(=O)OCCC | 1.16 (inactive) | 1.04 (inactive) | 1.03 (inactive) | 0.983 (inactive) | 1.18 (inactive) | 0.992 (inactive) | 0.989 (inactive) | 1.05 (inactive) | 0.999 (inactive) | 1.01 (inactive) | 1.11 (inactive) | 1.02 (inactive) | 1.05 (inactive) | 1.1 (inactive) | 1.15 (inactive) | 0.999 (inactive) | 1.09 (inactive) | 0.698 (inactive) | 0.953 (inactive) | 0.993 (inactive)
COP(=O)(OC)Oc1ccc(S(C)=O)c(C)c1 (stereo not given) | 0.935 (inactive) | 0.986 (inactive) | 0.95 (inactive) | 1 (inactive) | 1.02 (inactive) | 0.972 (inactive) | 0.994 (inactive) | 1 (inactive) | 1.01 (inactive) | 0.996 (inactive) | 1.01 (inactive) | 0.962 (inactive) | 0.987 (inactive) | 0.797 (inactive) | 0.911 (inactive) | 1.13 (inactive) | 0.975 (inactive) | 1.02 (inactive) | 1.01 (inactive) | 0.978 (inactive)
O=C(Nc1ccc(F)cc1F)c1cccnc1Oc1cccc(C(F)(F)F)c1 | 0.947 (inactive) | 0.929 (inactive) | 0.965 (inactive) | 0.882 (inactive) | 0.924 (inactive) | 0.966 (inactive) | 1.01 (inactive) | 1 (inactive) | 0.977 (inactive) | 0.946 (inactive) | 0.999 (inactive) | 0.968 (inactive) | 0.965 (inactive) | 1.06 (inactive) | 0.939 (inactive) | 0.891 (inactive) | 1.05 (inactive) | 1.06 (inactive) | 0.962 (inactive) | 0.971 (inactive)
CC1(C)C(/C=C(\Cl)C(F)(F)F)C1C(=O)OC(C#N)c1cccc(Oc2ccccc2)c1 (stereo not given) | 0.989 (inactive) | 0.951 (inactive) | 1.02 (inactive) | 1.01 (inactive) | 1.19 (inactive) | 0.995 (inactive) | 0.993 (inactive) | 1.12 (inactive) | 1.04 (inactive) | 0.969 (inactive) | 1.01 (inactive) | 1.05 (inactive) | 1.02 (inactive) | 1.03 (inactive) | 1.12 (inactive) | 0.895 (inactive) | 1.08 (inactive) | 0.878 (inactive) | 1.03 (inactive) | 1.03 (inactive)
COc1nc(C)nc(NC(=O)NS(=O)(=O)c2ccccc2CCC(F)(F)F)n1 | 0.874 (inactive) | 0.985 (inactive) | 1.01 (inactive) | 0.992 (inactive) | 0.978 (inactive) | 0.948 (inactive) | 0.978 (inactive) | 0.966 (inactive) | 0.992 (inactive) | 0.966 (inactive) | 0.967 (inactive) | 0.997 (inactive) | 0.976 (inactive) | 0.954 (inactive) | 0.992 (inactive) | 1.06 (inactive) | 1 (inactive) | 0.962 (inactive) | 1.01 (inactive) | 1 (inactive)
Oc1ccc(Cl)cc1 | 0.989 (inactive) | 0.997 (inactive) | 0.952 (inactive) | 1.01 (inactive) | 0.981 (inactive) | 0.997 (inactive) | 0.987 (inactive) | 0.971 (inactive) | 0.981 (inactive) | 0.988 (inactive) | 0.989 (inactive) | 0.967 (inactive) | 0.951 (inactive) | 0.921 (inactive) | 0.941 (inactive) | 0.968 (inactive) | 1 (inactive) | 1.01 (inactive) | 1.05 (inactive) | 0.988 (inactive)
CC(C)(C)C(O)/C(=C/c1ccc(Cl)cc1Cl)n1cncn1 (mixture of isomers) | 1 (inactive) | 0.869 (inactive) | 0.947 (inactive) | 0.854 (inactive) | 1.32 (inactive) | 0.88 (inactive) | 0.874 (inactive) | 1.02 (inactive) | 0.964 (inactive) | 1.03 (inactive) | 0.959 (inactive) | 0.983 (inactive) | 0.979 (inactive) | 0.992 (inactive) | 1 (inactive) | 0.836 (inactive) | 0.997 (inactive) | 0.86 (inactive) | 0.938 (inactive) | 0.907 (inactive)
CCC(C)(CC)c1cc(NC(=O)c2c(OC)cccc2OC)on1 | 1.05 (inactive) | 1.01 (inactive) | 0.949 (inactive) | 1.03 (inactive) | 1.04 (inactive) | 0.959 (inactive) | 0.965 (inactive) | 1.04 (inactive) | 1 (inactive) | 0.959 (inactive) | 1.03 (inactive) | 1.01 (inactive) | 0.988 (inactive) | 0.986 (inactive) | 0.986 (inactive) | 0.932 (inactive) | 1.02 (inactive) | 1.04 (inactive) | 1 (inactive) | 0.939 (inactive)
CCNc1nc(NC(C)C)[nH]c(=O)n1 | 0.993 (inactive) | 1 (inactive) | 1.02 (inactive) | 1.04 (inactive) | 0.998 (inactive) | 1 (inactive) | 1.07 (inactive) | 0.962 (inactive) | 1.05 (inactive) | 1.02 (inactive) | 0.992 (inactive) | 1.03 (inactive) | 1.05 (inactive) | 0.992 (inactive) | 1.06 (inactive) | 1.03 (inactive) | 0.963 (inactive) | 0.994 (inactive) | 1.02 (inactive) | 1 (inactive)
O=c1oc2ccccc2c(O)c1C1CC(c2ccc(-c3ccc(Br)cc3)cc2)Cc2ccccc21 (stereo not given) | 0.966 (inactive) | 0.91 (inactive) | 0.335 (active) | 0.89 (inactive) | 0.00883 (active) | 0.788 (active) | 0.86 (inactive) | 0.647 (active) | 0.263 (active) | 0.911 (inactive) | 0.856 (inactive) | 0.998 (inactive) | 1 (inactive) | 0.567 (active) | 0.96 (inactive) | 0.652 (active) | 0.714 (active) | 0.99 (inactive) | 0.126 (active) | 0.00968 (active)
c1ccc(-c2ccccc2)cc1 | 1.09 (inactive) | 0.985 (inactive) | 1.03 (inactive) | 0.967 (inactive) | 1.22 (inactive) | 0.969 (inactive) | 1.01 (inactive) | 1.03 (inactive) | 0.948 (inactive) | 0.963 (inactive) | 0.991 (inactive) | 1.03 (inactive) | 1.01 (inactive) | 1.09 (inactive) | 1.1 (inactive) | 0.94 (inactive) | 0.749 (inactive) | 0.945 (inactive) | 1.04 (inactive) | 0.998 (inactive)
COP(=S)(OC)Oc1ccc(S(=O)(=O)N(C)C)cc1 | 0.82 (inactive) | 0.947 (inactive) | 0.999 (inactive) | 0.962 (inactive) | 0.84 (inactive) | 0.983 (inactive) | 0.981 (inactive) | 0.984 (inactive) | 0.976 (inactive) | 0.977 (inactive) | 0.984 (inactive) | 1 (inactive) | 0.985 (inactive) | 0.998 (inactive) | 0.894 (inactive) | 0.925 (inactive) | 0.935 (inactive) | 0.977 (inactive) | 1.01 (inactive) | 0.969 (inactive)
Clc1cccc(C(Cl)(Cl)Cl)n1 | 1.16 (inactive) | 1.01 (inactive) | 1.01 (inactive) | 0.948 (inactive) | 1.03 (inactive) | 1.02 (inactive) | 0.961 (inactive) | 1.06 (inactive) | 1.01 (inactive) | 0.974 (inactive) | 1.02 (inactive) | 0.974 (inactive) | 0.976 (inactive) | 1.05 (inactive) | 1.01 (inactive) | 0.889 (inactive) | 1.01 (inactive) | 0.964 (inactive) | 1 (inactive) | 0.967 (inactive)
CCOP(=S)(OCC)SCCSCC | 0.992 (inactive) | 1.03 (inactive) | 1.01 (inactive) | 0.973 (inactive) | 1.06 (inactive) | 1.01 (inactive) | 0.973 (inactive) | 1.02 (inactive) | 0.977 (inactive) | 0.972 (inactive) | 1.03 (inactive) | 1.01 (inactive) | 1 (inactive) | 0.971 (inactive) | 1.09 (inactive) | 1.02 (inactive) | 1.1 (inactive) | 1.02 (inactive) | 0.991 (inactive) | 1.01 (inactive)
